Measured values as given in PubChem BioAssay AID1851 (National Center for Advancing Translational Sciences (NCATS), 2009).
Values joined by “and” are separate entries in the source; they are usually repeats but may differ in a detail not shown here. Equal values may be shown once. Out of some 16,000 compounds screened, about 4,000 (25%) were called active. Another 26% or so got no clear call; they are omitted. Calls follow the shape of the dose curve; as a rule, active = well fitted curve in the direction sought with a large enough effect; inconclusive = small, poorly fitted or top-dose-only effect, or effect the other way; inactive = no such curve, though single readings can be large or run the other way. Not all results are given here. A structure can be active in one record and inactive in another.
% is scaled to controls: 0 for no effect and ±100 for the full control effect.

Each molecule was assayed against Cytochrome P450 2C9 (Homo sapiens) (UniProt P11712) (assay: Cytochrome panel assay with activity outcomes). Settings: recombinant CYP, pro-luciferin dealkylation, luminescence, p450-cyp2c9; series mostly up to 57.1 µM; activity, negative = inhibition: at the top concentration.
Cytochrome P450 2C9 (Homo sapiens), sequence (P11712 whole entry, looked up): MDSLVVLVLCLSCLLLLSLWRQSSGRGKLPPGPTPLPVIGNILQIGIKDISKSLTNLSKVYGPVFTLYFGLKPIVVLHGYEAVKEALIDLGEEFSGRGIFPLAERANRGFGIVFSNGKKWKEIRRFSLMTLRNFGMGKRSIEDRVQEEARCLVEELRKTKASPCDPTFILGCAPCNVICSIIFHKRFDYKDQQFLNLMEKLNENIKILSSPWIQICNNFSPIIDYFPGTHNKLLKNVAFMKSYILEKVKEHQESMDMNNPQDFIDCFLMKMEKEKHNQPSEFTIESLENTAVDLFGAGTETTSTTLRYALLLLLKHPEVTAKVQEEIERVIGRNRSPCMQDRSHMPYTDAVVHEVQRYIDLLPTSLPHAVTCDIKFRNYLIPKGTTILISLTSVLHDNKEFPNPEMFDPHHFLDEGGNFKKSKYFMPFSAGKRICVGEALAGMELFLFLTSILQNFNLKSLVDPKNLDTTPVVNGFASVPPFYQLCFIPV
For `COc1ccc(Oc2ncc3nc(-c4ccc(Cl)cc4)c(=O)n(C)c3n2)cc1`, the “activity, negative = inhibition” value was -9.75% (inactive).
`O=C(O)CSCCc1ccccc1` was tested, and the activity, negative = inhibition was 29.1% [at 11.4 µM] (inactive).
For `O=C(c1cc(O)c(O)c([N+](=O)[O-])c1)c1ccccc1F`, the AC50 was 1.26 µM (active).
`COc1ccc2[nH]cc(CCNc3ncncc3-c3cccc(NS(C)(=O)=O)c3)c2c1` was tested, and the AC50 was 0.398 µM (active).
`N#Cc1ccccc1Sc1ccccc1N` was tested, and the AC50 was 5.01 µM (active).
`COC(=O)c1nnn(Cc2ccccc2)c1N` was tested, and the “activity, negative = inhibition” value was 8.99% (inactive).
`COc1cccc(Cn2c(=O)c(-c3ccccc3)nc3cnc(N4CCNCC4)nc32)c1` was tested, and the AC50 was 12.6 µM (active).
`CCNc1ncc2nc(-c3cc(F)cc(F)c3)c(=O)n(CCOC)c2n1` was tested, and the “activity, negative = inhibition” value was -10.3% (inactive).
For `Cc1ccccc1N1CCN(S(=O)(=O)C[C@@]23CC[C@H](C[C@H]2NC(=O)[C@@H](N)CCS(C)(=O)=O)C3(C)C)CC1`, the “activity, negative = inhibition” value was 8.89% (inactive).
In the case of `COc1ccc(CNc2ncnc3ccc(-c4cccc(NS(C)(=O)=O)c4)cc23)c(OC)c1`, the AC50 is reported as 0.501 µM (active).
In the case of `COc1ccccc1-n1c(SCC(=O)Nc2ccccc2F)nc2[nH]ncc2c1=O`, the AC50 is reported as 15.8 µM (active).
`CCOc1ncccc1C(=O)OCC(=O)Nc1cc(C)ccc1C` was tested, and the AC50 was 8.91 µM (active).
For `CC(=O)c1c(N2CCC(C(N)=O)CC2)nc(=S)n(-c2ccccc2)c1C`, the “activity, negative = inhibition” value was -23.7% (inactive).
`CCOc1nc(N2CCCCC2)nc(-n2cc(-c3ccccc3)nn2)n1` was tested, and the AC50 was 2.24 µM (active).
For `CN1CCN(Cc2nc3cccc4c3c([n+]2[O-])-c2ccccc2-4)CC1`, the activity, negative = inhibition was -11.8% [at 11.4 µM] (inactive).
`O=C(C1CCCN(S(=O)(=O)c2cccc3nsnc23)C1)N1CC=C(c2ccccc2)CC1` (stereo unspecified) was tested, and the AC50 was 1.41 µM (active).
With `Nc1c(S(=O)(=O)O)cc(Nc2cccc(S(N)(=O)=O)c2)c2c1C(=O)c1ccccc1C2=O` the AC50 was 3.16 µM (active).
`COc1ccc(COC(=O)N/N=C2/C[C@@H](O)[C@@H](O)[C@@H]3[C@H]4C(=O)N(c5ccc(F)cc5F)C(=O)[C@@H]4CC[C@@H]23)cc1` was tested, and the activity, negative = inhibition was -15.8% [at 11.4 µM] (inactive).
In the case of `COCCNc1nc(-c2ccccc2CN(C)C)nc2ccccc12`, the activity, negative = inhibition is reported as 1.68% [at 2.29 µM] (inactive).
In the case of `CS(=O)(=O)N1CCC[C@@]2(CCN(C(=O)Nc3cccc(C#N)c3)C2)C1`, the “activity, negative = inhibition” value is reported as 5.75% (inactive).
For `COCCn1c(=O)c(C)nc2cnc(Oc3cccc(Cl)c3)nc21`, the AC50 was 12.6 µM (active).
With `C#CCCCO/N=C1/C[C@@H](O)[C@@H](O)[C@@H]2[C@@H]3C(=O)N(CC)C(=O)[C@H]3CC[C@H]12` the activity, negative = inhibition was 3.17% [at 11.4 µM] (inactive).
With `Cc1ccc(C)c(C(=O)CN2C3=NCCCN3c3ccccc32)c1` the “activity, negative = inhibition” value was -20.6% (inactive).
In the case of `Nc1cc(=O)[nH]c(N)n1`, the “activity, negative = inhibition” value is reported as 16.3% (inactive).
For `COc1ccccc1CNc1ncncc1-c1ccccc1C`, the activity, negative = inhibition was 11.7% [at 2.29 µM] (inactive).
In the case of `O=C(Nc1ccc(S(=O)(=O)N2CCCCC2)cc1)c1ccc(CN2CCc3ccccc3C2)cc1`, the AC50 is reported as 3.16 µM (active).
`C[N+](C)(C)c1nc(N)nc2c1ncn2[C@H]1O[C@@H](CO)[C@@H](O)[C@H]1O` was tested, and the activity, negative = inhibition was 12.2% [at 11.4 µM] (inactive).
With `Cc1noc(C)c1C(=O)OCC(=O)NC(c1ccccc1)c1ccccc1` the AC50 was 11.2 µM (active).
In the case of `O=C(N/N=C\c1cccc(O)c1)c1ccncc1`, the activity, negative = inhibition is reported as 1.23% [at 11.4 µM] (inactive).
For `CC(C)NC(=O)N1CC2(CCN(C(=O)c3cc(C(F)(F)F)cc(C(F)(F)F)c3)CC2)C1`, the “activity, negative = inhibition” value was -19.4% (inactive).
For `CC1=C(C(=O)O)N2C(=O)[C@@H](NC(=O)[C@@H](N)C3=CCC=CC3)[C@@H]2SC1`, the “activity, negative = inhibition” value was 11.2% (inactive).
In the case of `O=C(O)[C@@H]1[C@@H](C(=O)Nc2ccccc2)[C@@H]2C=C[C@@H]1O2`, the activity, negative = inhibition is reported as 12.3% [at 11.4 µM] (inactive).
In the case of `COC(=O)[C@]1(C)CCC(c2ccc(C)cc2)=C(CC(=O)O)C1`, the activity, negative = inhibition is reported as 3.21% [at 11.4 µM] (inactive).
`CC(C)=NNc1ncnc2nc[nH]c12` was tested, and the activity, negative = inhibition was -11.9% [at 11.4 µM] (inactive).
`NNC(=O)c1ccncc1` was tested, and the activity, negative = inhibition was -14.5% [at 25.6 µM] (inactive).
In the case of `COC(=O)c1[nH]c2ccc(Br)cc2c1NC(=O)CN1CCCc2ccccc21`, the AC50 is reported as 0.891 µM (active).
With `Cc1ccc(C)c(-n2c(Cc3cc(=O)[nH]c(=O)[nH]3)nnc2SCC(=O)NCC2CCCO2)c1` (stereo unspecified) the “activity, negative = inhibition” value was -15.2% (inactive).
In the case of `COc1ccc(-n2cnc3sc(-c4ccccc4)cc3c2=O)cc1`, the “activity, negative = inhibition” value is reported as -26.2% (inactive).
`COc1ccc(S(N)(=O)=O)cc1C(=O)NCCCN1CCN(c2ccc(C)cc2)CC1` was tested, and the “activity, negative = inhibition” value was -17.8% (inactive).
`COc1ccc([C@@H](C)c2cc3c(cc2O)OCO3)cc1` was tested, and the AC50 was 1.58 µM (active).
For `Cc1[nH]n(C(C)(C)C)c(=O)c1Sc1ccc(Cl)cc1`, the AC50 was 12.6 µM (active).
`CCCn1nc(NC(=O)CC(C)C)c2cc3ccccc3nc21` was tested, and the AC50 was 2 µM (active).
For `CC1=C(\C=C/C(C)=C/C=C\C(C)=C\C(=O)O)C(C)(C)CCC1`, the AC50 was 10 µM (active) and inactive.
With `COC(=O)[C@H](C)[C@@H]1C[C@@]1(C)[C@@H](NC(=O)OCc1ccccc1)c1ccccc1` the AC50 was 5.01 µM (active).
`O=C(/C=C/c1ccc2c(c1)OCO2)NCCSCc1cccc(Cl)c1` was tested, and the AC50 was 5.01 µM (active).
`Cc1cc(NC(=O)c2c([N+](=O)[O-])c(C)nn2C)no1` was tested, and the AC50 was “inactive”.
In the case of `CCOC(=O)N/N=C1/C[C@@H](O)[C@@H](O)[C@@H]2[C@@H]3C(=O)N(c4cccc(Oc5ccccc5)c4)C(=O)[C@H]3CC[C@H]12`, the activity, negative = inhibition is reported as 7.2% [at 11.4 µM] (inactive).
In the case of `c1ccc(SCCc2ccncc2)cc1`, the AC50 is reported as 1.12 µM (active) and 1.26 µM (active).
With `Cc1nn(C)c(Cl)c1NC(=O)OCc1ccc(F)cc1` the “activity, negative = inhibition” value was -24% (inactive).
With `CCc1c2c(nc3cccc(SC)c13)COC2` the “activity, negative = inhibition” value was -23% (inactive).
In the case of `O=C(O)c1cc(C(=O)C(=O)c2cc(C(=O)O)c(O)c3ccccc23)c2ccccc2c1O`, the AC50 is reported as 0.316 µM (active).
`CCCCc1c(O)nc(SCCN(C)C)n(-c2ccccc2)c1=O` was tested, and the “activity, negative = inhibition” value was -4.69% (inactive).
For `Cc1ccccc1C(=O)Oc1ccc(Br)cc1C(=S)N1CCCC1`, the AC50 was 11.2 µM (active).
With `CCOC(=O)Cc1csc(NC(=O)c2ccc(Cl)nc2)n1` the AC50 was 11.2 µM (active).
With `C[N+](C)(N)CCC[N+](C)(C)N` the activity, negative = inhibition was 15.9% [at 11.4 µM] (inactive).
With `CCn1c(SCC(=O)N/N=C/C=C\c2ccccc2[N+](=O)[O-])nnc1-c1ccccc1` the “activity, negative = inhibition” value was 19.5% (inactive).
